From PubChem BioAssay (Tox21)
Unmarked numbers belong to inactive results. Results filed as inconclusive are left out. Where a call stands in place of a potency, no number is given. Active and inactive are the calls of the source. Unless noted, calls come from the whole dose curve; as a rule, active = well fitted curve in the direction sought with a large enough effect in the repeat runs; inconclusive = weak or mixed curves; inactive = no such curve, though single readings can be large; an effect the other way counts as inactive or inconclusive.

How the values were obtained:
[1] = target: Thyrotropin-releasing hormone receptor (Homo sapiens) (UniProt P34981); assay: qHTS assay to identify small molecule agonists of the thyrotropin-releasing hormone receptor (TRHR) signaling pathway (AID 1346891; calls by dose curve; note: series mostly up to about 58 µM)
In short: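 TRHR-expressing HEK293 cells were plated 18 h at 37 °C/5% CO2, loaded with calcium dye 2 h at 37 °C, then given compound in DMSO; fluorescence was read kinetically for 3 min at 1 s intervals.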

[2] = Human pregnane X receptor (PXR) small molecule agonists, qHTS cell viability counter screen (AID 1346977); note: nearly all actives have a fitted effect of over 50% in size
In short: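 PXR-Luc HepG2 cells in medium with 5% charcoal-stripped FBS were pre-incubated 5hr, then exposed to compounds for 24hr at 37C. Viability was read in the same wells by CellTiter-Fluor fluorescence, reagent added after 23hr with a 1hr incubation.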

[3] = Caspase-3/7 induction in HepG2 cells by small molecules, qHTS assay (AID 1346978); note: nearly all actives have a fitted effect of over 15% in size
In short: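 Wild-type HepG2 cells (2,000/well) were settled 5 h at 37 C, 5% CO2, then exposed to compounds in DMSO for 17 h. Caspase-3/7 activity was read by luminescence 30 min after adding Caspase-Glo 3/7 reagent at room temperature.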

[4] = Caspase-3/7 induction in CHO-K1 cells by small molecules, qHTS cell viability counter screen (AID 1346979); note: nearly all actives have a fitted effect of over 35% in size
In short: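 Wild-type CHO-K1 cells were seeded at 1,500 per well, rested 5hr at 37 C, then exposed to compounds in DMSO. After 16hr, CellTiter-Fluor reagent was added and fluorescence read 1hr later as the viability measure.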

[5] = Caspase-3/7 induction in CHO-K1 cells by small molecules, qHTS assay (AID 1346980); note: nearly all actives have a fitted effect of over 15% in size
In short: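 Wild-type cells were seeded at 1,500 per well and settled 5 hr at 37 C, 5% CO2, then exposed to DMSO-dissolved compounds for 17 hr. Caspase-Glo 3/7 reagent was added, and luminescence was read after 30min at room temperature.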

[6] = Caspase-3/7 induction in HepG2 cells by small molecules, qHTS cell viability counter screen (AID 1346981); note: series mostly up to about 92 µM; nearly all actives have a fitted effect of over 30% in size
In short: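 Viability determined by CellTiter-Fluor fluorescence in HepG2 wells also used for the luminescent Caspase-Glo 3/7 read. Compounds were present for 16 hr at 37 C, 5% CO2 before reagent addition.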

[7] = target: Nuclear receptor subfamily 1 group I member 2 (Homo sapiens) (UniProt O75469); assay: Human pregnane X receptor (PXR) small molecule agonists, qHTS assay (AID 1346982); note: nearly all actives have a fitted effect of over 35% in size; note: potency is the fitted concentration of half-maximal effect
In short: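 Compound-induced hPXR transactivation of a CYP3A4 luciferase reporter was scored in HepG2 PXR-Luc cells over 24 hr at 37 C, 5% CO2, by luminescence.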

[8] = target: Cytochrome P450 2D6 (Homo sapiens) (UniProt P10635); assay: Cytochrome P450 Family 2 Subfamily D Member 6 (CYP2D6) small molecule antagonists: luciferase reporter qHTS assay (AID 1671196); note: nearly all actives have a fitted effect of over 50% in size; note: potency is the fitted concentration of half-maximal effect
In short: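 Each well received CYP2D6 with its proluciferin substrate and chemical, sat 10 min, then got NADPH regeneration solution for 1 h at room temperature. Luminescence in RLU served as the activity measure.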

[9] = target: Cytochrome P450 2C19 (Homo sapiens) (UniProt P33261); assay: Cytochrome P450 Family 2 Subfamily C Member 19 (CYP2C19) small molecule antagonists: luciferase reporter qHTS assay (AID 1671197); note: nearly all actives have a fitted effect of over 65% in size; note: potency is the fitted concentration of half-maximal effect
In short: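 Relative luminescence units recorded 20 min after the detection reagent stopped a 1 h, 37C CYP2C19 reaction on proluciferin substrate, which was started by NADPH regeneration following 10 min room-temperature compound preincubation; ketoconazole positive control.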

[10] = target: Cytochrome P450 1A2 (Homo sapiens) (UniProt P05177); assay: Cytochrome P450 Family 1 Subfamily A Member 2 (CYP1A2) small molecule antagonists: luciferase reporter qHTS assay (AID 1671199); note: nearly all actives have a fitted effect of over 50% in size; note: potency is the fitted concentration of half-maximal effect
In short: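 Enzymatic CYP1A2 assay, human, luminescent: 10 min compound–enzyme–substrate preincubation, 1 h NADPH-dependent turnover, 20 min detection step, room temperature throughout. Reduced light indicates lower CYP1A2 activity.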

[11] = target: Cytochrome P450 3A4 (Homo sapiens) (UniProt P08684); assay: Cytochrome P450 Family 3 Subfamily A Member 4 (CYP3A4) small molecule antagonists: luciferase reporter qHTS assay (AID 1671201); note: nearly all actives have a fitted effect of over 50% in size; note: potency is the fitted concentration of half-maximal effect
In short: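 P450-Glo CYP3A4 system with proluciferin substrate; compounds preincubated 10 min RT with enzyme-substrate mix, then NADPH regeneration added for 1 h RT. Detection reagent 20 min, luminescence read as relative luminescence units.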

[12] = target: Cytochrome P450 2C9 (Homo sapiens) (UniProt P11712); assay: Cytochrome P450 Family 2 Subfamily C Member 9 (CYP2C9) small molecule antagonists: luciferase reporter qHTS assay (AID 1671198); note: nearly all actives have a fitted effect of over 50% in size; note: potency is the fitted concentration of half-maximal effect
In short: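 CYP2C9 activity was measured with a P450-Glo proluciferin substrate. Enzyme–substrate mix was held with compound for 10 min at room temperature, then NADPH regeneration solution was added for 1 h at 37C. Luciferin product was read as luminescence.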

[13] = target: Voltage-gated inwardly rectifying potassium channel KCNH2 (Homo sapiens) (UniProt Q12809); assay: Human Ether-a-go-go-Related Gene (hERG) channel small molecule antagonists: fluorescence cell-based qHTS assay (AID 1671200)
In short: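 U2OS cells expressing the channel were plated at 1000 cells/well, incubated overnight at 37 C, then loaded with FluxOR II thallium-sensitive dye for 1 h at room temperature in the dark, with a further 10 min at room temperature before stimulation.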

[14] = target: Nuclear receptor subfamily 1 group I member 2 (Homo sapiens) (UniProt O75469); assay: CYP3A4 induction through human pregnane X receptor (PXR) by small molecules, qHTS assay (AID 1346984); note: potency is the fitted concentration of half-maximal effect; nearly all actives have a fitted effect of over 40% in size
In short: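 Readings come from a luciferase reporter: DPX-2 cells, which are HepG2 cotransfected with PXR and a CYP3A4-promoter construct, were exposed to test compounds for 24 h at 37C before One-Glo detection.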

[15] = target: Nuclear receptor subfamily 1 group I member 2 (Homo sapiens) (UniProt O75469); assay: Human pregnane X receptor (PXR) activation by small molecules, qHTS assay (AID 1346985); note: nearly all actives have a fitted effect of over 40% in size
In short: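 DPX-2 cells (HepG2 co-transfected with a PXR response element and a CYP3A4-promoter luciferase construct) were seeded at 2,000 per well, rested 5 hr at 37C, then exposed to DMSO-dissolved compounds for 24 hr. Activation was read as luciferase luminescence.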

Sequence of Thyrotropin-releasing hormone receptor (Homo sapiens) (P34981 whole entry, looked up): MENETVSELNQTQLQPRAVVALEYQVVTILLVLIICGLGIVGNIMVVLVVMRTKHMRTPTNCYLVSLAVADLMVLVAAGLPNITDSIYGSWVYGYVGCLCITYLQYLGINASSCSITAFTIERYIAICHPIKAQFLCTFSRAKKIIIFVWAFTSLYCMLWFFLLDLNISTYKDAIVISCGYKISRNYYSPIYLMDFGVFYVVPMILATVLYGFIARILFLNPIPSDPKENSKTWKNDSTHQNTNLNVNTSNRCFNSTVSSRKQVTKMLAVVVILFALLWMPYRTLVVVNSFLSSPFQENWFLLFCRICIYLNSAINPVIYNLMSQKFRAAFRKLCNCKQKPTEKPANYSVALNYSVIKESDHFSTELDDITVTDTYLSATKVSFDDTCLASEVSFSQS
Sequence of Nuclear receptor subfamily 1 group I member 2 (Homo sapiens) (O75469 whole entry, looked up): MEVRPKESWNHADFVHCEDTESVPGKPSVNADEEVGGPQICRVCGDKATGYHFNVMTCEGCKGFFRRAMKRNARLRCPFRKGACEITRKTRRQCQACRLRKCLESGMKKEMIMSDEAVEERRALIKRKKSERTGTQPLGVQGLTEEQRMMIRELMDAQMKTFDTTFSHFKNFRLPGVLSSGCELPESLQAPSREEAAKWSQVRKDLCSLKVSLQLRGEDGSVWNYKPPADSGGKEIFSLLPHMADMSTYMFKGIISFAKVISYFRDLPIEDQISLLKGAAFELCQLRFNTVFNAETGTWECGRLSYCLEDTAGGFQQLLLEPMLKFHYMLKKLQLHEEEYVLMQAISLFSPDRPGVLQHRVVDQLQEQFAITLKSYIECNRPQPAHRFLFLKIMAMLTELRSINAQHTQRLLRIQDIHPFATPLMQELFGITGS
Sequence of Cytochrome P450 3A4 (Homo sapiens) (P08684 whole entry, looked up): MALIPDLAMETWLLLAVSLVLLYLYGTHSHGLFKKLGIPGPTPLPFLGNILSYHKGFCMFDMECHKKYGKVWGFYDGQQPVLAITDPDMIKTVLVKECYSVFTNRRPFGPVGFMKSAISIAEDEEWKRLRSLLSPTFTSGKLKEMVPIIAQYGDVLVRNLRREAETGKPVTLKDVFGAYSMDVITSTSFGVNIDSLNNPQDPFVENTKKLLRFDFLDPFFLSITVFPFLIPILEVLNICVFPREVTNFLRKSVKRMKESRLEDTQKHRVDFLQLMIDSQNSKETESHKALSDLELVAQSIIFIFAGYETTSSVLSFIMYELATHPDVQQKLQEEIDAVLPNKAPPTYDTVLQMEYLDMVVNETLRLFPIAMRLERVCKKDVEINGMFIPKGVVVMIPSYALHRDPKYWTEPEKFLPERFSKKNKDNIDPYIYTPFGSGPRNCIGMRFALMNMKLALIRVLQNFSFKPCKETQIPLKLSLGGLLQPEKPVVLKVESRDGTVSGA
Sequence of Cytochrome P450 2C9 (Homo sapiens) (P11712 whole entry, looked up): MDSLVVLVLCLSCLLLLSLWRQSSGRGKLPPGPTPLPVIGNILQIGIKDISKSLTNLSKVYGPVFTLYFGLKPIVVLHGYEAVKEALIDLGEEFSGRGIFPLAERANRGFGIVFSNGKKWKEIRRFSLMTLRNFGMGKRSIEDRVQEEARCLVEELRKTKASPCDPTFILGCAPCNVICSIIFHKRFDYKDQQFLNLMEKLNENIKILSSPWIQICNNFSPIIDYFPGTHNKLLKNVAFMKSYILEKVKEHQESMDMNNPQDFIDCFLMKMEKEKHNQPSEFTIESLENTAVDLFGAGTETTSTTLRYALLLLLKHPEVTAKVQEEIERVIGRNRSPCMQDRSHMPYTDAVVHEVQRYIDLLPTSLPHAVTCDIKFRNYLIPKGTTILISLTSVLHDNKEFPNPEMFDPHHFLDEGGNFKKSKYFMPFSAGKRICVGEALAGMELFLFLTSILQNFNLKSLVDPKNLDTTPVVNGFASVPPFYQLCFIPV
Sequence of Voltage-gated inwardly rectifying potassium channel KCNH2 (Homo sapiens) (Q12809 whole entry, looked up): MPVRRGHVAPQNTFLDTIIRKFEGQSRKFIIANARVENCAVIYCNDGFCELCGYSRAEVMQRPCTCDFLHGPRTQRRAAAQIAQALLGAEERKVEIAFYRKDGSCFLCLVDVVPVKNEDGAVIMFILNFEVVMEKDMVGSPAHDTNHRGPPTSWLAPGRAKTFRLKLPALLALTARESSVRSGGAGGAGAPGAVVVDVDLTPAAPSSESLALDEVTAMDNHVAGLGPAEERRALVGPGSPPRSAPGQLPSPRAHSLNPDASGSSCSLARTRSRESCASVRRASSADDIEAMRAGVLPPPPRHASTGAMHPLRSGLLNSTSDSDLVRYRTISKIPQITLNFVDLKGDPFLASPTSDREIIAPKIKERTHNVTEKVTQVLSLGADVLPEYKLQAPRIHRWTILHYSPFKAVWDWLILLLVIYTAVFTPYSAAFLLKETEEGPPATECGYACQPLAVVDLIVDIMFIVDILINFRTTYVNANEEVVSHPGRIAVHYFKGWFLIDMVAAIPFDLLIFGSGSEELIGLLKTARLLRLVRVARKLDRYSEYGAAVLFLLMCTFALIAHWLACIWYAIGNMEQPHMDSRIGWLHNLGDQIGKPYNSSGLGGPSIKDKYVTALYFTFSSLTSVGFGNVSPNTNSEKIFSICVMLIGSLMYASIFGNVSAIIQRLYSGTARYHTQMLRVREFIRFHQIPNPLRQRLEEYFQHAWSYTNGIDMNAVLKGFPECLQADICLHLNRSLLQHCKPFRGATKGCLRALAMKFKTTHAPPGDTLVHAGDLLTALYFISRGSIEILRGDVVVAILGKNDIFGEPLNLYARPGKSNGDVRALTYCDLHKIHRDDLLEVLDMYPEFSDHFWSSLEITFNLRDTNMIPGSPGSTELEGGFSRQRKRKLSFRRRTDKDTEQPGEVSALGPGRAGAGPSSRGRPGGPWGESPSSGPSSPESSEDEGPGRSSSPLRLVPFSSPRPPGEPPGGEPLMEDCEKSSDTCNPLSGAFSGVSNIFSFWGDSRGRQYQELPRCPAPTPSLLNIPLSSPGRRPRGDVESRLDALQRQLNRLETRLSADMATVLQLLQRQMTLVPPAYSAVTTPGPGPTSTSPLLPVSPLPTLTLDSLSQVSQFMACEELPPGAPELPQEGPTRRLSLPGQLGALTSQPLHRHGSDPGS
Sequence of Cytochrome P450 1A2 (Homo sapiens) (P05177 whole entry, looked up): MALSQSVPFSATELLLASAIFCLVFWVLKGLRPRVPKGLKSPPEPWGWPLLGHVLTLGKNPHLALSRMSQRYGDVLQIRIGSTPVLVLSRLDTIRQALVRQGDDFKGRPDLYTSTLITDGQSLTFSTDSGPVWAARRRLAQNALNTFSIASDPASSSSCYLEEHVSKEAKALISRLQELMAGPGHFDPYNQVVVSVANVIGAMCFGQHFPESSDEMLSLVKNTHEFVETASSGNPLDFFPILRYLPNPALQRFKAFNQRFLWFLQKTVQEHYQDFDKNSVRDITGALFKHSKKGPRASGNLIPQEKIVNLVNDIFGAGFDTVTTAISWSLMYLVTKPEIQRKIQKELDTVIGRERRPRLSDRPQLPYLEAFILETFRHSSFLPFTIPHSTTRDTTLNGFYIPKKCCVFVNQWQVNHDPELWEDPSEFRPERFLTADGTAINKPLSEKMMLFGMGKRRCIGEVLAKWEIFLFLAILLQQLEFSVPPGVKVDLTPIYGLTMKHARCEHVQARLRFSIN
Sequence of Cytochrome P450 2D6 (Homo sapiens) (P10635 whole entry, looked up): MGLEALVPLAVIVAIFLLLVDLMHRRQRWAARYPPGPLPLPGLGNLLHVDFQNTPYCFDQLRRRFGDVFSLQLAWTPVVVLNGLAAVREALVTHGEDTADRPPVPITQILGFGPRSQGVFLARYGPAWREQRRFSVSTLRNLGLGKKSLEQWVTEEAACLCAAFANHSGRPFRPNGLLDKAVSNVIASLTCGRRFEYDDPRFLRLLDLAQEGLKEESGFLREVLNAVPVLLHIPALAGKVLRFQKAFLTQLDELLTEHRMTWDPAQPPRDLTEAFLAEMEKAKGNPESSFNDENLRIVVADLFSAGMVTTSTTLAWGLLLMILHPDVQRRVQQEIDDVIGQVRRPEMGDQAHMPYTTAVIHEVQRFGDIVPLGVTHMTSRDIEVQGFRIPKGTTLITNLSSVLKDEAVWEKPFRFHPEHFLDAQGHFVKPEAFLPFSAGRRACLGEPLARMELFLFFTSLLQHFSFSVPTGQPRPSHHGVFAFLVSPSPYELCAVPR
Sequence of Cytochrome P450 2C19 (Homo sapiens) (P33261 whole entry, looked up): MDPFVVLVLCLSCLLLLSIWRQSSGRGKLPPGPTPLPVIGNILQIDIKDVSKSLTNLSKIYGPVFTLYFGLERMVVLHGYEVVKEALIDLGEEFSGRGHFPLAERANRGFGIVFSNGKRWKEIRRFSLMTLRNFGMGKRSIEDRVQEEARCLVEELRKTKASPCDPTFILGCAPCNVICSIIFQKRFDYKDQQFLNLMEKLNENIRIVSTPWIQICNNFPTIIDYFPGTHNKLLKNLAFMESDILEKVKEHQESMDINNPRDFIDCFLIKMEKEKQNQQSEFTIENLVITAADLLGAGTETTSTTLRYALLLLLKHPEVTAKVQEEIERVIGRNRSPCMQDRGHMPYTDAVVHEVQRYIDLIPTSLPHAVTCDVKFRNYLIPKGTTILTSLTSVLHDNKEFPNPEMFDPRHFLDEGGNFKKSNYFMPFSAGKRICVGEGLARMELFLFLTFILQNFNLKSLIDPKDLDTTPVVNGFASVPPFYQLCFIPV

SMILES	outcome [1]	Potency [2]	Potency [3]	Potency [4]	Potency [5]	Potency [6]	Potency [7]	Potency [8]	Potency [9]	Potency [10]	Potency [11]	Potency [12]	Potency [13]	Potency [14]	Potency [15]
NC(=O)c1ccccc1C(N)=O	inactive	inactive	inactive	inactive	inactive	inactive	inactive	40.1 µM (active)	40.1 µM (active)	28.4 µM (active)	63.5 µM (active)				
CCCCCCCCC(=O)OCC(C)OC(=O)CCCCCCCC (stereo unspecified)	inactive	inactive	inactive	inactive	inactive	inactive	inactive	inactive	83.4 µM (active)		inactive	59.1 µM (active)	inactive		
O=C(O)CNc1ccccc1	inactive	inactive	inactive	inactive	inactive	inactive	inactive	inactive	inactive		inactive				
C=CC(O)CCCCC (stereo unspecified)	inactive	inactive	inactive	inactive	inactive	inactive	inactive	inactive	inactive	inactive	inactive	inactive			
CC(=O)c1ccc(Cl)c(Cl)c1Cl	inactive	inactive	inactive	inactive	inactive	inactive	inactive	inactive	70.9 µM (active)	11.2 µM (active)	inactive	inactive			
CCC(C)CCCC(C)(C)O (stereo unspecified)	inactive	inactive	inactive	inactive	inactive	inactive	inactive	inactive	inactive	inactive	inactive		inactive		
O=C(O)COCC(=O)O	inactive	inactive	inactive	inactive	inactive	inactive	inactive	inactive	inactive	inactive	inactive		inactive		
O=C(O)c1cccnc1Nc1cccc(C(F)(F)F)c1	inactive	inactive	inactive	inactive	inactive	inactive	13.3 µM (active)	inactive	inactive		inactive		inactive		
CC(CN=Cc1ccccc1O)N=Cc1ccccc1O (stereo unspecified)	inactive	inactive	inactive	inactive	inactive	inactive	inactive	35.6 µM (active)	inactive	20 µM (active)	inactive		inactive		
CCC[Si](OC)(OC)OC	inactive	inactive	inactive	inactive	inactive	inactive	inactive	inactive	71 µM (active)		inactive				
CCCCCCCCCC(C)C=O (stereo unspecified)	inactive	inactive	inactive	inactive	inactive	inactive	48.6 µM (active)	inactive	inactive		inactive	44.8 µM (active)	inactive		
CCCCCC1CCC(=O)O1 (stereo unspecified)	inactive	inactive	inactive	inactive	inactive	inactive	inactive	inactive	inactive		inactive	89.4 µM (active)	inactive		
C=Cc1ccc(C=C)cc1	inactive	inactive	inactive	inactive	inactive	inactive	inactive	inactive		inactive		inactive	inactive		
O=[N+]([O-])c1ccccc1CCO	inactive	inactive	inactive	inactive	inactive	inactive	inactive	inactive	inactive		inactive	inactive	inactive		
CC(CCl)OC(C)CCl (stereo unspecified)	inactive	inactive	inactive	inactive	inactive	inactive	inactive	inactive	inactive	inactive	inactive	inactive			
CCCC1CCOC(C)S1 (stereo unspecified)	inactive	inactive	inactive	inactive	inactive	inactive	inactive	inactive	inactive	inactive	inactive	inactive			
O=C(O)c1cc(C(=O)O)cc([N+](=O)[O-])c1	inactive	inactive	inactive	inactive	inactive	inactive	inactive	inactive	inactive		inactive	inactive	inactive		
C=C(C)C(=O)OCCCCCCCCCCOC(=O)C(=C)C	inactive	inactive	inactive	inactive	inactive	inactive	inactive	35.6 µM (active)	inactive	44.8 µM (active)	inactive				
CC(C)NC(=O)c1ccccc1N	inactive	inactive	inactive	inactive	inactive	inactive	inactive	inactive	inactive			inactive	inactive		
Cc1c(Cl)cccc1[N+](=O)[O-]	inactive	inactive	inactive	inactive	inactive	inactive	inactive	inactive	inactive	inactive	inactive	inactive			
C[C@]12CCC(=O)C=C1[C@@H]1C[C@@H]1[C@H]1[C@@H]3[C@@H]4C[C@@H]4[C@@]4(CCC(=O)O4)[C@@]3(C)CC[C@@H]12														11.2 µM (active)	
CC(=O)OCC(=O)[C@@]1(O)CC[C@H]2[C@@H]3CCC4=CC(=O)C=C[C@]4(C)[C@@]3(F)[C@@H](O)C[C@@]21C														0.631 µM (active)	inactive
CCc1ccc(C(=O)C(C)CN2CCCCC2)cc1 (stereo unspecified)															inactive
Sc1nc(S)nc(S)n1	inactive	inactive		inactive	inactive	inactive	inactive	inactive	inactive	inactive	inactive		inactive		
